Test results from PubChem BioAssay (NCI).
About 83,000 compounds went through this panel and 20% of them were active in at least one assay; those are over-represented in the sample as a whole.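 Step 1: grow cells in 96-well plates. Step 2: add test compound at a single concentration. Step 3: incubate 48 h. Step 4: record percent growth.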 Active and inactive are the calls of the source. Rule for the calls: active = growth percent below 10; inactive = the rest.

Tests used:
Assay in all cases: NCI-60 one-dose screen, 48 h (100 = growth as untreated, 0 = no growth, -100 = all killed)
Settings in all cases: 10 µM unless noted
[1] = tested on: DU-145 prostate
[2] = tested on: MALME-3M melanoma
[3] = tested on: MDA-MB-231 breast
[4] = tested on: RXF 393 renal
[5] = tested on: SF-268 CNS
[6] = tested on: SF-295 CNS
[7] = tested on: SF-539 CNS
[8] = tested on: UACC-257 melanoma
[9] = tested on: M14 melanoma
[10] = tested on: HCT-15 colon
[11] = tested on: HT29 colon
[12] = tested on: SNB-75 CNS
[13] = tested on: U251 CNS
[14] = tested on: PC-3 prostate
[15] = tested on: SK-MEL-5 melanoma
[16] = tested on: UACC-62 melanoma
[17] = tested on: LOX IMVI melanoma
[18] = tested on: SK-MEL-28 melanoma
[19] = tested on: SNB-19 CNS

Measured: growth

O=C(CNC1C2CC3CC(C2)CC1C3)Sc1nnc2sc3ccccc3n12 (stereo unspecified)
inactive: [1] 110% | [2] 95.2% | [3] 81.5% | [4] 114% | [5] 101% | [6] 94.2% | [7] 94.3% | [8] 116% | [9] 104% | [10] 105% | [11] 106% | [12] 76.5% | [13] 104% | [14] 77.4% | [15] 93.9% | [16] 88.2% | [17] 94.5% | [18] 112%

COc1cc2cc(COc3nccc(-c4ccc(Cl)cc4)n3)c(=O)[nH]c2cc1OC
active: [9] -27.4% | [11] -7.34%
inactive: [1] 81.4% | [2] 45.7% | [3] 55.1% | [4] 61.9% | [5] 80.1% | [6] 97.6% | [7] 67.9% | [8] 98% | [10] 63.6% | [12] 91.6% | [19] 77.1% | [14] 71.4% | [15] 77.2% | [16] 92.3% | [17] 54.7% | [18] 40.3%

CN1CCN(Cc2ccc(NC(=O)c3[nH]ncc3Nc3ncnc4sccc34)cc2)CC1
active: [1] 7.12% | [3] -4.43% | [4] -51.1% | [5] -3.74% | [7] -30.2% | [10] 7.97% | [12] -32.5% | [14] 6.12% | [15] -5.05% | [16] 8.83% | [17] -1.47%
inactive: [2] 16.7% | [6] 24% | [8] 33.9% | [9] 22.6% | [11] 17% | [13] 16.4% | [18] 17.8%

CCOC(=O)C(CC)n1c(=O)c2cc(OC)c(OC)cc2c2cnc3[nH]ccc3c21 (stereo unspecified)
inactive: [1] 78.5% | [2] 98.9% | [3] 70.5% | [4] 34.5% | [5] 67.4% | [6] 65% | [7] 66.3% | [8] 97.5% | [9] 88.5% | [10] 75% | [11] 76.9% | [12] 45.3% | [19] 90.8% | [14] 57.1% | [15] 80.9% | [16] 63.2% | [17] 44.8% | [18] 90.7%

Nc1ccc(Nc2nccc(-c3ccc4ccccc4c3)n2)cc1
inactive: [1] 67.4% | [2] 59.5% | [3] 46.8% | [4] 50.3% | [5] 49.9% | [6] 64.8% | [7] 55.4% | [8] 58.6% | [9] 26.8% | [10] 25% | [11] 14.3% | [12] 39% | [19] 62.9% | [15] 47.3% | [16] 32.2% | [17] 38.1% | [18] 57.2%

CN1CCN(c2ccc3nc(-c4ccc5nc(-c6ccc(OCCC(C)(C)C)cc6)[nH]c5c4)[nH]c3c2)CC1
active: [1] -80.9% | [3] -33.3% | [4] -72.1% | [7] -72.3% | [9] -11.2% | [11] -82.3% | [19] -67.6% | [14] -72.6% | [17] -73.7% | [18] -59.2%
inactive: [2] 18.2% | [5] 56.6% | [6] 50.9% | [8] 110% | [10] 56.3% | [12] 90.1% | [15] 80.2% | [16] 88.1%

CC[C@H](Nc1nc(N)nc(C)c1C#N)c1nc2cccc(NCc3ccc(C(=O)NO)cc3)c2c(=O)n1-c1ccccc1
inactive: [1] 17.2% | [2] 21.5% | [10] 38.7% | [12] 14.3%
active: [3] 7.58% | [4] -21.7% | [5] 9.63% | [6] -3.97% | [7] -18.8% | [8] 0.817% | [9] 0.234% | [11] 3.55% | [19] 7.28% | [14] 5.79% | [15] -13.2% | [16] -28.6% | [17] -52.6% | [18] -0.295%

COc1c2ccccc2c(OC)c2[nH]c(=O)ccc12
active: [1] -95.1% | [2] -63.2% | [6] -21.4% | [9] -46.1% | [12] -21.3% | [15] -96.7% | [16] -6.37%
inactive: [3] 69.4% | [4] 91.3% | [5] 64.4% | [8] 40.8% | [10] 22.1% | [11] 46.6% | [19] 12.2% | [13] 28.4% | [14] 67% | [17] 12.1% | [18] 25.4%

COc1ccc2[nH]c(=O)c(/C=C/C(=O)c3ccc(Nc4nccc(-c5ccc6ccccc6c5)n4)cc3)cc2c1
inactive: [1] 99.9% | [2] 101% | [3] 96.2% | [4] 102% | [5] 94.9% | [6] 101% | [7] 101% | [8] 95.2% | [9] 101% | [10] 110% | [11] 102% | [12] 95.7% | [19] 91.9% | [14] 98.2% | [15] 101% | [16] 88.7% | [17] 100% | [18] 108%

CCN1CCN(Cc2ccc(NC(=O)Nc3nc4ccc(Oc5ccnc(C(=O)NC)c5)cc4s3)cc2C(F)(F)F)CC1
inactive: [15] 19.8%
active: [1] -16.1% | [2] -68% | [3] -78.4% | [4] -88.4% | [5] -47.3% | [6] -23.9% | [7] -85.2% | [8] -49.2% | [9] -76.2% | [10] -55.8% | [11] 1.79% | [12] -87.4% | [13] -60.8% | [16] -92.7% | [17] -78.9% | [18] -85.2%

CC(C)c1c(C(=O)Nc2ccccc2)c(-c2ccccc2)c(-c2ccc(F)cc2)n1CC[C@@H]1CC=CC(=O)O1
active: [2] 8.81% | [3] -25.6% | [4] -84.5% | [5] -33.3% | [7] -18.5% | [9] -11.2% | [10] -42.7% | [11] -35.6% | [12] -25% | [14] -39.2% | [17] -75.4% | [18] -57.1%
inactive: [1] 26.3% | [6] 82.3% | [8] 16.9% | [19] 14.2% | [15] 21.7% | [16] 18.9%

Nc1nc(-c2ccc(F)cc2)cc(-c2cnn(-c3ccccc3)n2)n1
inactive: [1] 104% | [2] 124% | [3] 102% | [4] 97.4% | [5] 98.8% | [6] 107% | [7] 106% | [8] 95.8% | [9] 117% | [10] 95.4% | [11] 93.5% | [12] 100% | [19] 104% | [15] 104% | [16] 91.1% | [17] 97.2% | [18] 107%

CCOC(=O)C(=Cc1ccccc1F)C(=O)OCC
inactive: [1] 71.1% | [2] 94.2% | [3] 93.3% | [4] 102% | [5] 89.9% | [6] 111% | [7] 98% | [8] 83.2% | [9] 85.8% | [10] 86.9% | [11] 103% | [12] 83.4% | [19] 104% | [14] 87.6% | [15] 92.8% | [17] 86.4% | [18] 104%

C[C@@H]1CC[C@@H]2[C@@H]1[C@H](OC(=O)/C=C/c1ccccc1)[C@]1(C3CCCCC3)C[C@@H](OC(=O)CO)[C@@]2(C)O1
inactive: [1] 81.5% | [2] 104% | [3] 84.7% | [4] 26.9% | [5] 32.1% | [6] 87.5% | [7] 89.6% | [8] 67.8% | [9] 89.9% | [10] 66.2% | [11] 38.4% | [12] 88.4% | [19] 88.2% | [14] 22.8% | [15] 85.9% | [16] 73.3% | [17] 76% | [18] 83.8%

COc1ccc(-c2cc(-c3cccnc3)nc3sc4c(=O)n(-c5ccc(C)cc5)nnc4c23)cc1OC
inactive: [1] 107% | [2] 96% | [3] 79.6% | [4] 101% | [5] 101% | [6] 96.6% | [7] 93.4% | [8] 104% | [9] 104% | [10] 103% | [11] 105% | [12] 85.8% | [13] 104% | [14] 95.8% | [15] 97.4% | [16] 98.7% | [17] 97.2% | [18] 99.9%

COCCOc1ccc(-c2nc3ccc(-c4nc5ccc(N6CCN(C)CC6)cc5[nH]4)cc3[nH]2)cc1
active: [2] -38.9% | [3] 8.21% | [4] -62.8% | [5] 7.43% | [7] -30.7% | [8] 8.32% | [9] 1.05% | [11] 4.98% | [12] -21.2% | [16] -39.9% | [17] -72.5% | [18] -39.2%
inactive: [1] 29.7% | [6] 48.4% | [10] 85.9% | [14] 22.5% | [15] 11.2%

CC(=O)/C(=C/c1cccc(Cl)c1)C(=O)c1ccccc1
inactive: [1] 92.2% | [2] 85.5% | [3] 84.8% | [4] 93.1% | [5] 79.2% | [6] 96.1% | [7] 105% | [8] 72.3% | [9] 73.1% | [10] 70% | [11] 67.7% | [12] 84.7% | [19] 94.3% | [14] 63.1% | [15] 89.9% | [16] 83.3% | [18] 90.9%
active: [17] 6.93%
